rCAG RNA binder: binders of r(CAG) RNA repeats, primary screen, biochemical, fluorescence; r(CAG) RNA repeat, TO-PRO-1 dye displacement fluorescence; inhibition, % at 3 µM; 370,000 compounds, 1.3% hits;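 active = inhibition above the plate cutoff, the mean of all test compounds on that plate plus 3 SD, cut at about 35% in these data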;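 note: 0% = DMSO alone and 100% = 100 µM mitoxantrone as full dye displacement; higher means more dye released from RNA so lower well fluorescence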
MPTP inh: mitochondrial permeability transition pore inhibitors, primary screen, biochemical, isolated mouse mitochondria, absorbance. Ca2+ swelling absorbance, 30 min. inhibition, % at 10 µM. 360,000 compounds, 1.4% hits. AID 602449, 2012;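 active = inhibition of 50% or more, scaled per plate between neutral and stimulator controls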;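 note: 0% = DMSO wells given calcium and 100% = 1 mM EGTA wells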
FAS TE block: FAS thioesterase domain inhibitors, primary screen, biochemical, fluorescence intensity, uHTS; Fatty acid synthase (Homo sapiens), P49327; recombinant FAS-TE, OMFH fluorogenic substrate, fluorescence endpoint; inhibition, % at 15 µM; 360,000 compounds, 0.67% hits; AID 602261, 2012;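 active = compounds whose normalised, plate-corrected inhibition of enzyme fluorescence in the single-dose primary screen is 50% or more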;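 note: 0% = DMSO with enzyme and 100% = substrate without enzyme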
NR3A LBD binder: binders of NR3A ligand-binding domain, primary screen, biophysical, differential scanning fluorimetry, uHTS. Tm shift relative to glycine control, % at 25 µM. Glutamate receptor ionotropic, NMDA 3A (GRIN3A) ligand-binding domain. NR3A LBD differential scanning fluorimetry, Tm shift; 0% = protein alone, 100% = glycine-bound protein. 340,000 compounds, 2.5% hits;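 active = melting temperature shift of at least 10% of the positive control shift, at one fixed dose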
Myeloid diff 2: induction of myeloid progenitor differentiation, primary screen, cell-based, flow cytometry, MLPCN library; calls only at 10 µM; ER-HoxA9 myeloid progenitors, lysozyme-GFP differentiation; AID 624256, 2012; 360,000 compounds, 1% hits;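 active = normalized GFP-positive differentiation at or above the plate's own cutoff, the solvent-only control mean plus 3 SD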;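 note: cells exposed to compound for four days before flow analysis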
rCAG binder conf: small molecules binding CAG repeat RNA – biochemical, fluorescence, confirmation. shares compounds with rCAG RNA binder. r(CAG) RNA repeat, TO-PRO-1 dye displacement fluorescence. inhibition, % at 3 µM. 4,300 compounds, 70% hits. AID 652065, 2013;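 active = inhibition above a per-plate cutoff, the mean inhibition of sample wells plus 3 SD, cut at about 35% in these data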;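 note: loss of TO-PRO-1 fluorescence as compound displaces dye from 1x1 AA loop RNA; 0% = DMSO only wells and 100% = 100 µM mitoxantrone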
dCAG dye counter: displacement of TO-PRO-1 from CAG DNA duplex, counter-screen for rCAG RNA repeat binder project, biochemical, fluorescence, TO-PRO-1 dye, d(CAG) DNA oligo; shares compounds with rCAG RNA binder; d(CAG) DNA oligo TO-PRO-1 dye displacement; inhibition, % at 3 µM; 4,300 compounds, 94% hits; AID 652068, 2013;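 active = inhibition above its plate's cutoff, the mean test-well inhibition plus 3 SD, cut at about 4.8% in these data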;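 note: 0% = DNA dye mix with DMSO and 100% = 100 µM mitoxantrone; hits displace the dye from DNA and so lower well fluorescence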
dCAG dye DR: inhibitors of DNA CAG/GTC TO-PRO-1 complex, dose response, counter-screen for rCAG RNA repeat binder project, biochemical, fluorescence, TO-PRO-1 dye | DNA CAG/GTC duplex TO-PRO-1 dye displacement fluorescence | shares compounds with rCAG RNA binder | 250 compounds, 20% hits | IC50, µM; in the data active = IC50 below about 10 µM
The depositor's hits bear a star; i = inactive; / = no result shown. Hits are enriched below; roughly 5.7% of the tested compounds scored in any of these assays.

SMILES | rCAG RNA binder | MPTP inh | FAS TE block | NR3A LBD binder | Myeloid diff 2 | rCAG binder conf | dCAG dye counter | others
COc1ccccc1C(C#N)N1N=C(C)CC1(C)C (configuration not stated) | 2 | 2 | -13 | 2 | i | / | /
NNc1nc(Nc2ccc([N+](=O)[O-])cc2)nc(N2CCCCCC2)n1 | 36* | 1 | 12 | 0 | i | 29 | 16*
COc1ccc2nc(N/C(N)=N/C(=S)Nc3cccc(C)c3)nc(C)c2c1 | 10 | 0 | 24 | 4 | i | / | /
CCn1c(=O)c2sccc2n(Cc2ccc(C)cc2)c1=O | -6 | 0 | 5 | 0 | i | / | /
CCCc1cc(=O)oc2c(C)c(OCc3nn[nH]n3)ccc12 | 2 | 2 | 20 | 0 | i | / | /
Cc1ccc(S(=O)(=O)Nc2ccc3cn[nH]c3c2)cc1 | 47* | -1 | -2 | -2 | i | 3 | 1
C/C=C1\NC(=O)[C@H](C)NC(=O)[C@@H](NC(=O)[C@@H](Cc2ccc(O)cc2)NC(=O)[C@@H](NC(=O)/C(C)=C/C)C(C)C)[C@@H](C)OC(=O)[C@H](CCCCc2ccc(O)cc2)NC(=O)[C@@H](CCC(=O)O)NC1=O | 36* | -1 | -8 | 1 | i | 34 | 6.7*
Cc1cccnc1N(C(=O)Nc1ccccc1)C1=NCC(C)(C)S1 | 2 | 0 | 4 | 3 | i | / | /
COc1cccc(-c2ccc(CN3C(C(C)C)C(=O)N(Cc4cn(CCC5OCCO5)nn4)CCS3(=O)=O)cc2)c1OC (configuration not stated) | 5 | 0 | 0 | / | i | / | /
O=C(COc1ccc(C(=O)c2ccccc2)cc1)NC1CCCCC1 | -5 | 3 | -8 | 1 | i | / | /
COc1ccc2[nH]c3c(c2c1)CCN[C@]31C(=O)Nc2ccccc21 | 3 | / | / | / | / | / | /
CCCCNC(=O)CSc1nc2c(sc(=S)n2-c2cc(Cl)ccc2OC)c(=O)[nH]1 | 44* | 1 | -3 | -1 | i | 43* | 12*
O=C(Nc1ccc2ccccc2c1)c1ccc(NS(=O)(=O)c2ccc(Br)s2)cc1 | 71* | 0 | 16 | 21* | i | 88* | 57*
CC(C)(C)SC(=O)C[C@@H]1NS(=O)(=O)OC2CCCCC21 (some centres not stated) | -3 | 2 | -10 | -1 | i | / | /
CCCC(C(=O)O)n1c(O)c(C=C2N=c3ccccc3=N2)sc1=S (configuration not stated) | 58* | 1 | -2 | -6 | i | 54* | 17*
O=C(Nc1ccc(Cl)cc1)C1C2CCC3C(CCC21)C3(Cl)Cl (configuration not stated) | 3 | 5 | 2 | 5 | i | / | /
CC(=O)OC(C)C1C2=C(C(=O)CC1(C)O)C(=O)c1c(ccc(-c3ccc4c(c3O)C(=O)C3=C(C4=O)C(C(C)OC(C)=O)C(C)(O)CC3=O)c1O)C2=O (configuration not stated) | 59* | 3 | 28 | -1 | i | 67* | 34* | dCAG dye DR=8*
CC1=C(C(=O)Nc2ccccc2)C(c2ccc(Cl)cc2)n2c(s/c(=C/c3cccc(OCC(=O)O)c3)c2=O)=N1 (configuration not stated) | 67* | 1 | 7 | -4 | i | 87* | 63*
N#Cc1c(N(CCO)CCO)nc(N)c2c(N)nc3c(c12)CC(=O)N3Cc1cccs1 | / | 2 | 7 | -2 | i | / | /
CCCCS(=O)(=O)NCC1CCN(C(=O)C(=O)c2cc3ccccc3o2)CC1 | 1 | / | / | / | / | / | /
Cc1[nH]n(-c2ccccc2)c(=O)c1C=Nc1ccc(S(=O)(=O)Nc2nccs2)cc1 | 43* | 4 | -3 | -3 | i | 41* | 13*
O=C1C=C(O)c2c(O)cc(O)c(O)c2C1=O | 56* | 6 | 3 | -3 | i | 20 | 5.2*
CCn1nc(C)c(CN2CCC(n3nccc3NC(=O)CCCc3ccccc3)CC2)c1C | -10 | 0 | -5 | -4 | i | / | /
COCCCNc1nc2ccccc2nc1NS(=O)(=O)c1cc(Cl)ccc1Cl | 50* | 0 | 0 | 1 | i | 48* | 15*
O=C(Nc1cc(S(=O)(=O)N2CCOCC2)ccc1O)c1ccc(NS(=O)(=O)c2ccc(Cl)s2)cc1 | 64* | -14 | -8 | 19* | i | 42* | 12*
SMILES | rCAG RNA binder | MPTP inh | FAS TE block | NR3A LBD binder | Myeloid diff 2 | rCAG binder conf | dCAG dye counter | others
CCOC(=O)CSc1nc2c(sc(=S)n2-c2ccc(CC)cc2)c(=O)[nH]1 | 60* | 3 | 10 | -9 | i | 65* | 26*
O=S(=O)(N1CCCCC1)n1nnc2cc3ccccc3cc21 | 3 | / | / | / | / | / | /
CCC(C)N(Cc1ccc(OC)cc1OC)S(=O)(=O)c1cc(Br)ccc1Br (configuration not stated) | 7 | / | / | / | / | / | /
O=C(O)c1ccc(-c2nc(-c3ccccc3)c(-c3ccccc3)[nH]2)cc1 | 36* | 36 | -1 | -13 | i | 36* | 6.0*
Cc1c(C)n(Cc2ccc(-c3ccccc3C(=O)O)cc2)c2ccc(C(=O)N[C@@H](C)c3ccc(Br)cc3)cc12 | 77* | / | / | / | / | 77* | 38*
CCN(CC)c1ccc(NC(=O)C2CC(=O)N(Cc3ccccc3)C2)cc1 (configuration not stated) | -7 | 1 | -2 | 0 | i | / | /
COc1ccc(-c2cc(=O)n(-c3nc4ccccc4[nH]3)[nH]2)cc1 | 39* | 2 | 3 | -7 | i | 15 | 10*
Cc1nc(SCc2cccc(C(=O)O)c2)nc2c1CCCC2 | 9 | -1 | -4 | -1 | i | / | /
Cc1sc2nc(CN3CCOCC3)nc(NS(=O)(=O)c3cc(Cl)ccc3Cl)c2c1C | 53* | 2 | -1 | -6 | i | 46* | 10*
O=C(CSc1n[nH]c(-c2ccc(S(=O)(=O)N3CCCCC3)cc2)n1)Nc1nccs1 | 39* | 9 | -36 | -4 | i | 36* | 9.0*
Cc1oc2c(cc(NS(=O)(=O)c3ccc4c5c(cccc35)C(=O)N4)c3ccccc32)c1C(=O)OC(C)C | 37* | 6 | -11 | 10 | i | 38* | 17*
COc1c(O)cc2oc(-c3ccc(O)cc3)cc(=O)c2c1O | 8 | 0 | -8 | 8 | i | / | /
Clc1cccc(Cc2c(-c3cccc(Br)c3)nc3ccc(Br)cn23)c1 | 52* | 4 | 20 | / | i | 39* | 9.1*
O=C(O)c1ccc(/C=N\Nc2ccc(S(=O)(=O)N3CCOCC3)cc2[N+](=O)[O-])cc1 | 1 | 1 | 6 | 1 | i | / | /

Screening results from PubChem BioAssay.
